Results published in PubChem BioAssay AID623955 (NMMLSC, 2012).
Potency and affinity values are given separately. The source made the active and inactive calls.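 The calls were made as follows: active = fitted EC50, the concentration giving half the signal drop, under 100 µM; inactive = the rest.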

The compounds below were run against ATP-binding cassette sub-family B member 6 (Homo sapiens) (UniProt Q9NP58) (assay: ABCB6 transporter inhibitors, dose response, K562-ABCB6 cells, flow cytometry, cherry pick 1 (AID 623955)). Conditions: K562-ABCB6 porphyrin fluorescence, 1 h; series mostly up to 100 µM; response, lower = inhibition: at the top concentration.
Chain of ATP-binding cassette sub-family B member 6 (Homo sapiens) (Q9NP58 whole entry, looked up): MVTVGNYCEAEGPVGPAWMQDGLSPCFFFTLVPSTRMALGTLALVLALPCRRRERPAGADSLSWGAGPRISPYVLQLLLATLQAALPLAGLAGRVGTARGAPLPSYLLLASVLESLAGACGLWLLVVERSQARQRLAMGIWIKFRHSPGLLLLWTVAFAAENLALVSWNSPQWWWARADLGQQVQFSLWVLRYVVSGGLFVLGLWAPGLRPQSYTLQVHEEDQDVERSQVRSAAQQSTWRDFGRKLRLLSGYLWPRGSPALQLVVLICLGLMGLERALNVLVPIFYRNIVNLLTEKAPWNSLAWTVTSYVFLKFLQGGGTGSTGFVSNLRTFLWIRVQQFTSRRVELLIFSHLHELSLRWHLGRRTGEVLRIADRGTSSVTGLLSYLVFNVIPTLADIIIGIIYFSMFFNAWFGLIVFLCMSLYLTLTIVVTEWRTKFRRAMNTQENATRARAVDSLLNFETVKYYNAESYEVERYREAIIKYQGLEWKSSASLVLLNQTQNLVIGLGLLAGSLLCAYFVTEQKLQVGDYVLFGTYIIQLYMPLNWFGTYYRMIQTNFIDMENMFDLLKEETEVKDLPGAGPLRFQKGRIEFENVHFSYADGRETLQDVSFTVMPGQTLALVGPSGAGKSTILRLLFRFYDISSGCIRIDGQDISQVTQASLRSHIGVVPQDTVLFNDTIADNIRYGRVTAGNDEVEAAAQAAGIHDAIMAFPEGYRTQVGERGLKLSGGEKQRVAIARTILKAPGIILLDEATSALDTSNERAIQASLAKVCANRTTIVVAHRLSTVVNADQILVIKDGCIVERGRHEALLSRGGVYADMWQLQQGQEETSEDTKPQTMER

response, lower = inhibition, inactive:
CCOC(=O)N1CCN(CC(=O)Nc2ccc(C)cc2)CC1 98.2%, CCCNC(=O)CCc1nnc2ccc(N3CCC(C)CC3)nn12 91.6%, COC(=O)C(NC(=O)CCc1nnc2ccc(N3CCC(C)CC3)nn12)C(C)C (centres undefined) 89.9%, CCN1CCN(C(=O)CCc2nnc3ccc(N4CCC5(CC4)OCCO5)nn23)CC1 103%, CCN(CC)CCNC(=O)CCc1nnc2ccc(N3CCC(C)CC3)nn12 96%, CCC(C)NC(=O)CCc1nnc2ccc(N3CCC(C)CC3)nn12 (centres undefined) 103%, CCOC(=O)C1CCN(C(=O)CCc2nnc3ccc(N4CCN(C)CC4)nn23)CC1 92.3%, CC1CCN(c2ccc3nnc(CCC(=O)NCCCOC(C)C)n3n2)CC1 99.7%, CCOC(=O)C(C)NC(=O)CCc1nnc2ccc(N3CCC(C)CC3)nn12 (centres undefined) 95.3%, COCCNC(=O)CCc1nnc2ccc(N3CCC(C)CC3)nn12 93%, CC1CCN(C(=O)CCc2nnc3ccc(N4CCC5(CC4)OCCO5)nn23)CC1 97.7%, O=C(CCc1nnc2ccc(N3CCC4(CC3)OCCO4)nn12)N1CCCCC1 104%, COCCCNC(=O)CCc1nnc2ccc(N3CCC(C)CC3)nn12 98.7%, CCc1ccc(CNC(=O)C2Cc3cc(S(=O)(=O)N4CCCC4)ccc3N2C(C)=O)cc1 (centres undefined) 92.3%, CC1CC(C)CN(C(=O)CCc2nnc3ccc(N4CCCCC4)nn23)C1 (centres undefined) 92.3%, CCOC(=O)C(C)NC(=O)CCc1nnc2ccc(N3CCCCC3)nn12 (centres undefined) 101%, O=C(CN1CCCCC1)Nc1cccc(Br)c1 100%, CC1CCN(c2ccc3nnc(CCC(=O)NC(C)C)n3n2)CC1 104%, CC1CCN(c2ccc3nnc(CCC(=O)N4CCCCC4)n3n2)CC1 97.7%, COC(=O)C(NC(=O)CCc1nnc2ccc(N3CCCCC3)nn12)C(C)C (centres undefined) 104%, CCOCCCNC(=O)CCc1nnc2ccc(N3CCCCC3)nn12 87.2%, CN1CCN(C(=O)CCc2nnc3ccc(N4CCC5(CC4)OCCO5)nn23)CC1 101%, CC(C)CCNC(=O)CCc1nnc2ccc(N3CCC(C)CC3)nn12 99.4%, CCOC(=O)CNC(=O)CCc1nnc2ccc(N3CCC(C)CC3)nn12 96.3%
